Test results: PubChem BioAssay (NCI)
Compounds without any hit were thinned out: in the full panel of roughly 83,000, 20% have a hit.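 Note: values are percent growth. 100 is the growth of untreated cells, values between 100 and 0 indicate rising inhibition; between -100 and 0 indicates cell death.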 Unmarked numbers belong to inactive results. Calls of active or inactive are those of the source. How the source made its calls: active means growth percent below 10; inactive means the rest.

Experiments:
Assay in all cases: NCI-60 one-dose screen, 48 h (100 = growth as untreated, 0 = no growth, -100 = all killed)
Details in all cases: 10 µM unless noted
DU-145 prostate = test system: DU-145 prostate
K-562 leukemia = test system: K-562 leukemia
MALME-3M melanoma = test system: MALME-3M melanoma
MDA-MB-231 breast = test system: MDA-MB-231 breast
RXF 393 renal = test system: RXF 393 renal
SF-268 CNS = test system: SF-268 CNS
SF-295 CNS = test system: SF-295 CNS
SF-539 CNS = test system: SF-539 CNS
UACC-257 melanoma = test system: UACC-257 melanoma
M14 melanoma = test system: M14 melanoma

Row | SMILES | growth (DU-145 prostate) | growth (K-562 leukemia) | growth (MALME-3M melanoma) | growth (MDA-MB-231 breast) | growth (RXF 393 renal) | growth (SF-268 CNS) | growth (SF-295 CNS) | growth (SF-539 CNS) | growth (UACC-257 melanoma) | growth (M14 melanoma)
1 | CC1=N[C@@H]2CN(C(=O)OC(C)(C)C)C[C@@H]2n2c1cc1ccccc1c2=O | 111% | 97.8% | 107% | 96.1% | 110% | 99.5% | 108% | 99.3% | 108% | 97.7%
2 | COc1ccc(-c2nc3ccc(-c4nnc(SCC(=O)Nc5ccc(C(=O)/C=C/c6ccc(Cl)cc6)cc5)o4)cc3[nH]2)cc1 | 104% | 93.9% | 96.1% | 94.8% | 98.2% | 94.9% | 95.9% | 87.1% | 107% | 105%
3 | COc1ccc2c(c1)c(-c1cc(N)n3nc(-c4cn(C)c5ccc(OC)cc45)cc3n1)cn2C | 93.1% | -16.6% (active) | 98% | 78.4% | 128% | 109% | 98.9% | 94.9% | 110% | 111%
4 | Cc1ccc(S(=O)(=O)NCCNc2nc(Nc3ccc(N4CCN(C)CC4)cc3)nc3ccsc23)cc1 | 102% | 0.196% (active) | 117% | 109% | 70% | 74.9% | 98.2% | 94.9% | 107% | 106%
5 | CCOc1cccc(-c2nc3sccn3c2-c2ccnc(S(C)(=O)=O)n2)c1 | 0.125% (active) | 55.4% | 98.8% | 101% | 98.3% | 99.7% | 104% | 94.4% | 91.1% | 94.4%
6 | CCOC(=O)c1c(Nc2ccccc2)nn2c(-c3ccc(OC)cc3)ccnc12 | 90.8% | 45.3% | 87.6% | 79.4% | -2.68% (active) | 101% | 89.5% | 83.8% | 110% | 96%
7 | O=S(=O)(Nc1cccc2ccccc12)c1ccc(-c2cnc(C3CC3)o2)cc1 | 15.3% | 8.55% (active) | 61.4% | 27.6% | 7.94% (active) | 55.5% | 0.665% (active) | 7.47% (active) | 69% | 14.5%
8 | Clc1nc2ccccc2nc1-c1nnc(C2CCCCC2)o1 | 91.3% | 80.9% | 95.2% | 105% | 87.6% | 101% | 106% | 97.7% | 96.7% | 94.3%
9 | CS(=O)(=O)Nc1cc(-c2ccc3ncc(C#N)c(NCc4ccccc4)c3c2)cnc1Cl | 8.12% (active) | 9.74% (active) | -38.7% (active) | -51.8% (active) | -46.6% (active) | -4.76% (active) | -32.3% (active) | -42.6% (active) | 1.36% (active) | -9.52% (active)
10 | N#Cc1c(-c2cccs2)cc(-c2cnccn2)nc1SCC(=O)Nc1ccc(Br)cc1 | 70% | 67.4% | 118% | 72.2% | 19.3% | 82.3% | 90.2% | 93.3% | 106% | 91.7%
